{
  "source": "the OligoGym collection",
  "data": [
    {"target": "ODF3L1", "test": "pooled miR-30 sensor sort-seq; sequence = guide strand", "conditions": "shRNA", "values": [
      {"sequence": "TAAGCTGGTGCCTTGAACATGG", "sensor-assay potency score (higher = more potent)": 0.328},
      {"sequence": "ATCTTCTCAAAGTAGTACTGGC", "sensor-assay potency score (higher = more potent)": -0.892},
      {"sequence": "TGTCATGATCTATGTAGCCCGT", "sensor-assay potency score (higher = more potent)": -0.612},
      {"sequence": "TTGTGCACAGTGACCTGCTGGA", "sensor-assay potency score (higher = more potent)": 0.448},
      {"sequence": "ACATCCTCCTTGTAGAACCAGT", "sensor-assay potency score (higher = more potent)": -1.04},
      {"sequence": "TCCTTGTAGAACCAGTTCTTGT", "sensor-assay potency score (higher = more potent)": -1.85},
      {"sequence": "TAGCAGGGAGCAGCTCGGCTGA", "sensor-assay potency score (higher = more potent)": -1.48},
      {"sequence": "TCTGCTACTAGAAATCTTGGTC", "sensor-assay potency score (higher = more potent)": 0.655},
      {"sequence": "TTGAGGTCCATCACTCTGTATG", "sensor-assay potency score (higher = more potent)": -1.32},
      {"sequence": "TCATGATCTATGTAGCCCGTGC", "sensor-assay potency score (higher = more potent)": -0.361}
    ]},
    {"target": "ODF4", "test": "pooled miR-30 sensor sort-seq; sequence = guide strand", "conditions": "shRNA", "values": [
      {"sequence": "TAGCAAAGGATCGCGCAGGTGA", "sensor-assay potency score (higher = more potent)": -0.209},
      {"sequence": "TCTCTTTCTCCTTCTGACCTGG", "sensor-assay potency score (higher = more potent)": -0.166},
      {"sequence": "TCTGTGATCGTCTGTGCCCTTG", "sensor-assay potency score (higher = more potent)": -0.736},
      {"sequence": "TATAGGATAAGCACCAGCCAAC", "sensor-assay potency score (higher = more potent)": -1.15},
      {"sequence": "TTCTACTGAGCCGAAACTGCTG", "sensor-assay potency score (higher = more potent)": -0.397},
      {"sequence": "TTGAAGTAGCAAAGGATCGCGC", "sensor-assay potency score (higher = more potent)": 0.0925},
      {"sequence": "TTCCAGGTCTCTGATGTTGGTC", "sensor-assay potency score (higher = more potent)": -1.05},
      {"sequence": "TTGGTCTCTTTCTCCTTCTGAC", "sensor-assay potency score (higher = more potent)": -0.95},
      {"sequence": "TCTACTGAGCCGAAACTGCTGC", "sensor-assay potency score (higher = more potent)": 0.472},
      {"sequence": "TCTTCTACTGAGCCGAAACTGC", "sensor-assay potency score (higher = more potent)": -1.39}
    ]},
    {"target": "OGDHL", "test": "pooled miR-30 sensor sort-seq; sequence = guide strand", "conditions": "shRNA", "values": [
      {"sequence": "TTGCTCATCTGCAGGAACCTTT", "sensor-assay potency score (higher = more potent)": -0.719},
      {"sequence": "TTCATAGGCACACACGTCCTGC", "sensor-assay potency score (higher = more potent)": -1.24},
      {"sequence": "TACTTTGGTACACATGAGCTGT", "sensor-assay potency score (higher = more potent)": -0.325},
      {"sequence": "TGGAGAACTGCATCACACCAGG", "sensor-assay potency score (higher = more potent)": -1.03},
      {"sequence": "TACATCTCCTCCATGTAACTGG", "sensor-assay potency score (higher = more potent)": -0.405},
      {"sequence": "TAAGCCTCCTCACAGATCCGGT", "sensor-assay potency score (higher = more potent)": -0.839},
      {"sequence": "TTCTTGGTCATGTCCGCACGGC", "sensor-assay potency score (higher = more potent)": -0.866},
      {"sequence": "TTCAGCACAGGCACCTGTCTGT", "sensor-assay potency score (higher = more potent)": 0.114},
      {"sequence": "TTTGAATCTACAGATAAGCGAG", "sensor-assay potency score (higher = more potent)": -0.201},
      {"sequence": "TTGACCACGATCCAGTTGCAGT", "sensor-assay potency score (higher = more potent)": -1.4},
      {"sequence": "TTGAATCTACAGATAAGCGAGG", "sensor-assay potency score (higher = more potent)": -0.941},
      {"sequence": "TTCTACTTTGGTACACATGAGC", "sensor-assay potency score (higher = more potent)": -0.678}
    ]},
    {"target": "OLFML2A", "test": "pooled miR-30 sensor sort-seq; sequence = guide strand", "conditions": "shRNA", "values": [
      {"sequence": "TAGCTTGTACATGTTACTCCAG", "sensor-assay potency score (higher = more potent)": -0.555},
      {"sequence": "TTGTAGGGTAGCTTGTACATGT", "sensor-assay potency score (higher = more potent)": -0.494},
      {"sequence": "TTGTAGTAGGTGAAGCCCCGGA", "sensor-assay potency score (higher = more potent)": -0.647},
      {"sequence": "TTATACTTGACTTTGTTCTAAA", "sensor-assay potency score (higher = more potent)": -0.893},
      {"sequence": "TAACTTTTAAAAATCAGCCTAT", "sensor-assay potency score (higher = more potent)": -0.201},
      {"sequence": "TTGAGTTTCTCCATCTTCCACT", "sensor-assay potency score (higher = more potent)": -0.593},
      {"sequence": "TAGTTGGTGACATAGATCCTGT", "sensor-assay potency score (higher = more potent)": -0.519},
      {"sequence": "TACTTGATGATGTTCTTGGTGA", "sensor-assay potency score (higher = more potent)": 0.197}
    ]}
  ]
}
